# From PubChem BioAssay
# An excerpt weighted towards active compounds, which were near 3.8% of everything screened.
# S2 tox = viability counter-screen for ATXN expression inhibitors; S2 cells (HEK-293 line with an ATXN2-luciferase reporter) viability, CellTiter-Fluor protease fluorescence, 24 h; Potency, µM (titrated, usually from 56.7 µM), hits mostly cytotoxic; actives 0.49% (n = 400,000); AID 651635; also: nearly all actives have a fitted effect of over 40% in size
# HepG2 viability = kills HepG2 cells in TGF-b inhibitor counter-screen | HepG2 CAGA-GFP viability, ATP luminescence, 18 h | Potency, µM (top dose mostly 46.1 µM), for inactives: at the top dose activity change, negative = cytotoxicity, hits mostly cytotoxic | actives 0.76% (n = 410,000) | AID 588856
#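 HepG2 CAGA-GFP cells (1000/well, DMEM with 1% FBS) received compound, then TGF-beta at 500 pg/mL final, and were incubated 18 hours at 37 degrees C. Viability was read by CellTiter-Glo luminescence. Media-only wells were set as complete cell-killing and DMSO as no toxicity.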
# A549 tox-1 = A549 cytotoxicity, counter-screen for Nrf2 inhibitors | A549 ARE-Fluc cells, CellTiter-Fluor viability, 18-24 h | Potency, µM (series often up to 46 µM), without a hit: at the highest dose activity change, negative = cytotoxicity, most hits filed as inhibitors | actives 0.16% (n = 390,000) | AID 504648; also: % is scaled to controls: 0 for no effect and ±100 for the full control effect
#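 Cytotoxicity counterscreen: CellTiter-Fluor fluorescence was measured in A549 ARE_Fluc cells after 18-24 h of compound exposure in a concentration series. The subsequent BugLite luminescent read reports ARE-luciferase activity.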
# ATXN2 expr inh = inhibitors of ATXN2 expression; HEK-293 ATXN2-luciferase reporter, luminescence, 24 h; Potency, µM (doses to about 57 µM), inactives show at the top dose activity change, negative = inhibition, hits mostly inhibitors; actives 0.72% (n = 360,000); AID 1745845; also: % is scaled to controls: 0 for no effect and ±100 for the full control effect; nearly all actives have a fitted effect of over 55% in size
#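 ATXN2-luciferase reporter cells (luciferase flanked by upstream and downstream ATXN2 gene portions) were treated 24 h at 37 °C with compounds at up to 57 uM. SteadyGlo luminescence gave expression; GF-AFC fluorescence gave viability.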
# TGFb SMAD3 inh = TGF-b pathway inhibition; HepG2 CAGA-GFP TGF-b/SMAD3 reporter, GFP fluorescence, 18 h; TGF-beta stimulated, 500 pg/mL final; Potency, µM (highest dose often 46.1 µM), for the others: at the top dose activity, negative = inhibition, hits mostly inhibitors; actives 1.2% (n = 410,000); AID 588855; also: % is scaled to controls: 0 for no effect and ±100 for the full control effect; nearly all actives have a fitted effect of over 65% in size
#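 Cell-based qHTS in HEPG2 carrying a CAGA-GFP Smad reporter; compounds added before 500 pg/mL final TGF-beta, 18 h incubation at 37 degrees C, GFP fluorescence quantified per cell by imaging cytometry.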
# Nrf2 block = blocks Nrf2 signaling; Potency, µM (titrated, usually from 46 µM), without a hit: at the highest dose activity change, negative = inhibition, actives largely listed as inhibitors; actives 2.1% (n = 360,000); A549 ARE-Fluc reporter, luciferase luminescence, 18-24 h; also: % is scaled to controls: 0 for no effect and ±100 for the full control effect; nearly all actives have a fitted effect of over 60% in size
#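 Reporter: ARE-Fluc in A549. Exposure: 18-24 h, 37 °C, 5% CO2, 5% FBS OPTI-MEM. Readouts: fluorescent cytotoxicity (CellTiter-Fluor), then luminescent Nrf2 signal after BugLite.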
# FLuc enzyme inh = firefly luciferase inhibition, Nrf2 hit validation; shares compounds with Nrf2 block; purified firefly luciferase, luminescence inhibition; Potency, µM (titrated, usually from 57.5 µM), for inactives: at the highest dose activity change, negative = inhibition, actives largely listed as inhibitors; actives 4% (n = 1,400); AID 720522; also: % is scaled to controls: 0 for no effect and ±100 for the full control effect; nearly all actives have a fitted effect of over 65% in size
# Target sequence (P08659 whole entry, looked up): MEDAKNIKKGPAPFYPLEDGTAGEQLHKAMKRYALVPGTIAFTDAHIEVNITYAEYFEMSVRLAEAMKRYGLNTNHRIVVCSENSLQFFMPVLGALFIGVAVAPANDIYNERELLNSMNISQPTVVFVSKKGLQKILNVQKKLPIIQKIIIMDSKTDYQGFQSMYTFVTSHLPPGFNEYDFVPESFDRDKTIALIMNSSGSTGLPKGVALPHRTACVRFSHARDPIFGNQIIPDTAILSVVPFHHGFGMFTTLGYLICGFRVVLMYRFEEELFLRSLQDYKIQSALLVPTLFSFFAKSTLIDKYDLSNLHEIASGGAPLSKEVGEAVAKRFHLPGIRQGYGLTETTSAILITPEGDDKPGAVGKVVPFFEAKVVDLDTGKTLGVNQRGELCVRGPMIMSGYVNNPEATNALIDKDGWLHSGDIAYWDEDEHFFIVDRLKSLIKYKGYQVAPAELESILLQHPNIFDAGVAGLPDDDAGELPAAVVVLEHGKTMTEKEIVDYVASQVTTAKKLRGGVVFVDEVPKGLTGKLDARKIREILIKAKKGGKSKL
# A549 tox-2 = counter-screen for Nrf2 inhibitors: cytotoxicity in A549 ARE cells. Potency, µM (series often up to 46.1 µM), for the others: at the top dose activity change, negative = cytotoxicity, hits mostly inhibitors. actives 2% (n = 1,400). shares compounds with Nrf2 block. A549 ARE-Fluc cells, cytotoxicity counterscreen;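 also: cells exposed to compounds for 18 to 24 hours; % is scaled to controls: 0 for no effect and ±100 for the full control effect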
# Nrf2 ARE inh = confirmation of Nrf2 inhibitors in A549 ARE reporter cells. AID 720524. shares compounds with Nrf2 block. A549 ARE-firefly luciferase reporter, luminescence. actives 74% (n = 1,400). Potency, µM (series often up to 46.1 µM), for inactives: at the highest dose activity change, negative = inhibition, actives largely listed as inhibitors; also: % is scaled to controls: 0 for no effect and ±100 for the full control effect; nearly all actives have a fitted effect of over 65% in size
# An asterisk follows results filed as active; i = inactive; ? = inconclusive; . = not tested or not shown. Calls follow the shape of the dose curve; as a rule, active = well fitted curve in the direction sought with a large enough effect; inconclusive = small, poorly fitted or top-dose-only effect, or another doubt; inactive = no such curve, though single readings can be large; an effect the other way counts as inactive or inconclusive. Potency is read from the fitted curve at half-maximal effect.
SMILES,S2 tox,HepG2 viability,A549 tox-1,ATXN2 expr inh,TGFb SMAD3 inh,Nrf2 block,FLuc enzyme inh,A549 tox-2,Nrf2 ARE inh
CC(=O)N1c2ccc(S(=O)(=O)N3CCC(C(=O)N4CCN(c5ccc(Cl)cc5)CC4)CC3)cc2CC1C (stereo not given),i,-22%,-10%,?,?,5.2µM*,1%,-10%,.
COc1ccc(CNC(=O)C2CCCN(c3nnc(C)c4c(C)n(-c5ccc(C)cc5)nc34)C2)cc1 (stereo not given),?,-48%,-16%,-11%,?,-19%,.,.,.
Cc1ccccc1S(=O)(=O)N1C[C@H]2[C@H]3C(=O)N(c4ccccc4)C(=O)[C@H]3CC(=O)[C@H]2[C@@H]1c1ccc(Cl)cc1,i,-2%,.,1%,1%,.,.,.,.
O=C(NCc1ccccc1)C1=C[C@@H](c2csc3ccccc23)C[C@@H](OCc2ccc(CO)cc2)O1,?,-30%,?,?,?,6.5µM*,1%,-26%,18µM*
Cc1cc(COc2ccccc2)oc1C(=O)O,i,-33%,11%,.,-6%,?,.,.,.
CCc1ccc(NC(=O)c2cc(=O)c3ccc(C)c(C)c3o2)cc1,i,140%,1%,-16%,127%,-25%,.,.,.
Cc1ccc(C(=O)Oc2cc(N)n(S(=O)(=O)c3ccc(C)cc3)n2)cc1,i,4%,-5%,-12%,11%,1.2µM*,-3%,-1%,4.6µM*
Cc1ccc(-c2cc3cccc[n+]3cc2-c2ccc(C)cc2)cc1,?,-13%,-17%,-39%,?,3.3µM*,1%,-12%,2.6µM*
OC[C@H]1O[C@@H](c2nc(-c3ccc4[nH]ccc4c3)no2)[C@H](O)[C@@H](O)[C@H]1O,i,-4%,.,4%,11%,.,.,.,.
CCCNC(=O)C1(C)CCN1C(=O)Cc1ccc(C(C)(C)C)cc1 (stereo not given),?,-15%,.,2%,1%,.,.,.,.
COc1ccccc1C1=Nn2c(nnc2-c2ccccc2C)SC1,.,.,-15%,.,.,-41%,.,.,.
O=C(/C=C/c1ccc(S(=O)(=O)N2CCOCC2)cc1)N1CCN(c2ccccc2)CC1,i,-25%,1%,.,-9%,5.8µM*,1%,0%,?
CCCCn1c(SCC(=O)N2c3ccccc3CCc3ccccc32)nc2c1c(=O)n(C)c(=O)n2C,i,-6%,-1%,-5%,20%,?,.,.,.
CCOc1ccc(-c2c[n+]3c(n2-c2ccccc2)CCCCC3)cc1,i,-42%,?,?,?,0.92µM*,1%,-16%,10µM*
CCN1/C(=C/c2sc(-c3ccccc3C)c[n+]2C)Sc2ccccc21,.,-31%,?,?,2.5µM*,0.37µM*,-1%,?,1.8µM*
Cc1cc(C)c(CN2CCN(C(=O)Cn3cnc4c(NCc5ccccc5)ncnc43)CC2)c(C)c1,?,-10%,-8%,-29%,?,3.7µM*,1%,?,0.65µM*
CCn1cc2nc(SCc3ccccc3F)n(Cc3ccc(C)cc3)c(=O)c2n1,i,-16%,-17%,3%,?,-14%,.,.,.
Cc1ccccc1/C=C/c1cc[n+](C)cc1,.,-23%,-8%,31%,?,1.3µM*,4%,-13%,23µM*
CC1(C(=O)Nc2cccc(OC(F)(F)F)c2)Cc2c(-c3cccc(C(F)(F)F)c3)ccnc2O1 (stereo not given),i,-23%,.,-9%,?,.,.,.,.
Cc1ccc(NC(=O)C2CCCC2)cc1Cl,i,1%,0%,9%,-5%,-15%,.,.,.
Cc1ccc(C(=O)COC(=O)CCC(=O)Nc2ccc(Oc3cc(C)ccc3C(C)C)cc2)cc1,i,-20%,0%,0%,12%,-4%,.,.,.
Cc1ccccc1CN(C)Cc1cc(=O)oc2c(C)c(C)ccc12,i,-73%,1%,30%,-9%,?,.,.,.
COCCn1c(CN2CCN(c3cccc(Cl)c3)CC2)nc2c1c(=O)n(C)c(=O)n2C,?,-38%,-26%,-30%,-38%,6.5µM*,-1%,-5%,.
C[n+]1ccccc1N1CCN(c2ccccc2Cl)CC1,i,-30%,-3%,-7%,-12%,3.3µM*,3%,-12%,6.5µM*
O=C(O)CC1(CC(=O)Nc2cccc(C(=O)O)c2)CCCC1,i,-5%,13%,.,2%,16%,.,.,.
SMILES,S2 tox,HepG2 viability,A549 tox-1,ATXN2 expr inh,TGFb SMAD3 inh,Nrf2 block,FLuc enzyme inh,A549 tox-2,Nrf2 ARE inh
CC(=O)N1CCC2(CC1)OC(=O)C(C)=C2C(=O)Nc1cccc(Cl)c1C,.,-3%,-1%,.,-7%,16%,.,.,.
CCc1ccccc1-n1nnc(-c2nsc(NC(=O)c3ccc(C)c(C)c3)n2)c1C,.,-40%,-4%,.,10µM*,8.2µM*,-14%,-21%,21µM*
Cc1ccnc2ccc3ccccc3c12,.,1%,.,.,-17%,.,-1%,-23%,6.5µM*
COc1ccc(NC(C)C(=O)Nc2cccc(S(=O)(=O)N3CCOCC3)c2)cc1OC (stereo not given),i,-14%,?,?,-4%,6.5µM*,-8%,-13%,6.5µM*
CC1CCN(C(=O)c2ccc3c(c2NCCO)C(=O)c2ccccc2C3=O)CC1,?,-9%,?,-16%,?,.,.,.,.
CC(/C=N\NC(=O)Cn1c(C)nc2ccccc21)=C\c1ccccc1,?,-12%,-19%,?,-19%,8.2µM*,-2%,-18%,7.3µM*
O=C(NCCCN1CCOCC1)c1ccc2c(c1)N(Cc1cccc(Cl)c1)C(=O)CS2,?,-6%,-11%,-24%,0%,?,.,.,.
CCN(CC)CCNC(=O)c1ccc(NC(=O)/C=C/c2ccc3ccccc3n2)cc1,?,-49%,-16%,5%,0%,?,.,.,.
COC(=O)c1c(C)oc2ccc(N(C(=O)c3ccncc3)S(=O)(=O)c3c(C)cc(C)cc3C)cc12,.,-21%,-3%,.,0%,4.1µM*,1%,-8%,5.8µM*
